Activity calls are given as the source filed them. Unless noted, no rule for the calls is given here.
Tests used:
[1] = tested on: XIP peptide (Xip251-270) binding; experiment: small-molecule binders of XIP peptide, primary screen, biochemical, small-molecule microarray, fluorescence 635/667 nm, 0.1 µg/mL protein (AID 1182); conditions: fluorescent protein binding, 635 nm, higher = more signal, called active from +8 up or from −8 down
XIP peptide (Xip251-270) = experiment: small-molecule binders of XIP peptide, primary screen, biochemical, small-molecule microarray, fluorescence 635/667 nm, 0.5 µg/mL protein (AID 1183); conditions: small-molecule microarray binding, fluorescence 635 nm; higher = more signal
[2] = Plasmodium falciparum growth inhibition, primary screen, strain 3D7, DAPI fluorescence, 100 nL (AID 1184);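 also: parasites grown inside human red blood cells in medium with human serum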; conditions: P. falciparum 3D7 growth, 3 d, higher = more signal
[3] = biological target: Homeobox protein Hox-A13 (Mus musculus) (UniProt Q62424); experiment: inhibitors of HoxA13-DNA binding, primary screen, biochemical, fluorescence polarization, labeled oligonucleotide (AID 1185); conditions: 15 min, higher = more signal, called active from +8 up or from −8 down
Sequence of Homeobox protein Hox-A13 (Mus musculus) (Q62424 whole entry, looked up): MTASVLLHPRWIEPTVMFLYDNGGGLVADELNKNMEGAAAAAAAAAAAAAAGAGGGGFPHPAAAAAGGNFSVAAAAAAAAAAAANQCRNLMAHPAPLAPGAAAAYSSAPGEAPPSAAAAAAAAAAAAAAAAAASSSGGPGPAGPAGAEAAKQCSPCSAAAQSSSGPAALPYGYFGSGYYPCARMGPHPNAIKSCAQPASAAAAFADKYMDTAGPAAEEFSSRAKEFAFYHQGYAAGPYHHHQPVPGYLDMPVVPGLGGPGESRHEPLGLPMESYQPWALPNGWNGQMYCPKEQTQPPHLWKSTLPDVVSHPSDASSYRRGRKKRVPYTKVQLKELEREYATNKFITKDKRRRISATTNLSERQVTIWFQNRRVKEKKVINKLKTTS

[4] = inhibitors of hydroxyurea-induced Chk1 phosphorylation, primary screen, imaging, HeLa, phospho-Chk1 antibody, percent positive cells (AID 1186); conditions: hydroxyurea-induced phospho-Chk1 immunofluorescence imaging, higher = more signal
[5] = inhibitors of hydroxyurea-induced Chk1 phosphorylation, primary screen, imaging, HeLa, phospho-Chk1 nuclear intensity (AID 1187); conditions: hydroxyurea-induced phospho-Chk1 immunofluorescence imaging, higher = more signal

SMILES | composite z-score [1] | composite z-score (XIP peptide (Xip251-270)) | z-score [2] | z-score [3] | z-score [4] | z-score [5]
CCOC(=O)C1=C[C@@H](c2ccccc2)N(S(=O)(=O)c2ccc(C)cc2)[C@H]1c1ccccc1Cl | 0.566 (inactive) | 0.307 | -2.02 | 0.552 (inactive) | -0.339 (inactive) | -0.865 (inactive)
C=CC[C@]1(C(=O)O)COC(c2ccc(OCCCO)cc2)=N1 | 0.324 (inactive) | 0.614 | -0.12 | -0.685 (inactive) | -0.173 (inactive) | -0.315 (inactive)
COCCOC(=O)N1C(=O)[C@@]2(c3cc(C#CCCO)ccc31)[C@H](C(=O)Nc1nc3ccccc3s1)[C@H]1C(=O)O[C@H](c3ccccc3)[C@H](c3ccccc3)N1[C@@H]2c1ccccc1OCCO | 0.0261 (inactive) | 0.73 | -1.68 | 2.62 (inactive) | 0.225 (inactive) | 0.416 (inactive)
C=C[C@@H](OC)[C@H](OC(=O)Nc1ccc(SC)cc1)c1ccc(O)c(F)c1 | 0.313 (inactive) | 0.0562 | -0.386 | -4.2 (inactive) | -0.337 (inactive) | -0.23 (inactive)
COC1OC[C@]2(C)[C@H]3C4=C(CN2C(=O)OC(C)(C)C)[C@H](C)C(CO)C(CO)C4CC[C@@H]13 (some centres undefined) | 1.48 (inactive) | 0.745 | -0.892 | -4.97 (inactive) | 0.495 (inactive) | -0.0531 (inactive)
Cc1ccc(S[C@]2(C(=O)O)CC(=O)N(Cc3cc(C(F)(F)F)cc(C(F)(F)F)c3)[C@@H]2c2ccc(CO)cc2)cc1 | -0.287 (inactive) | -1.25 | 0.777 | -3.18 (inactive) | 0.0261 (inactive) | -0.641 (inactive)
CN(C)C(=O)[C@@]1(Cc2ccccc2CN=[N+]=[N-])N=C(c2ccc(OCCCO)cc2)O[C@H]1c1ccccc1CN=[N+]=[N-] | 0.105 (inactive) | 0.707 | -2.15 | -2.04 (inactive) | -0.0765 (inactive) | 0.127 (inactive)
COC(=O)c1cn(C[C@@H](Cc2ccccc2)NC(=O)N[C@H](CO)CCc2oc(C(C)=O)c(C(=O)OC)c2C(=O)OC)nn1 | 0.224 (inactive) | 0.111 | -0.818 | -4.33 (inactive) | -0.406 (inactive) | -0.043 (inactive)
O=C(NCC(F)(F)F)[C@@H]1c2ccccc2C(=O)N(Cc2ccccc2C(F)(F)F)[C@H]1c1ccc(CO)cc1 | 0.774 (inactive) | 0.374 | -0.485 | -2.95 (inactive) | 0.0364 (inactive) | -0.0409 (inactive)
COCCOC(=O)N1C(=O)[C@@]2(c3cc(C#Cc4ccc(OC)cc4)ccc31)[C@H](c1ccccc1OCCO)N1[C@H](c3ccccc3)[C@H](c3ccccc3)OC(=O)[C@H]1[C@@H]2C(=O)N1CCCCCCC1 | 1.93 (inactive) | 0.319 | -2.02 | 4.73 (inactive) | -0.434 (inactive) | -0.648 (inactive)
C=C[C@@H](COC(C)=O)N(C(=O)OC(C)(C)C)S(=O)(=O)c1ccc(Br)cc1 | 0.805 (inactive) | 0.546 | 0.573 | -2.35 (inactive) | -0.506 (inactive) | -0.474 (inactive)
COc1ccc([Si](C)(C)[C@H]2[C@H](CCO)O[C@@]3(C(=O)N(Cc4cccc(N5C(=O)COc6ccccc65)c4)c4ccccc43)[C@@H]2C)cc1 | 0.595 (inactive) | 0.649 | -2.8 | -1.2 (inactive) | -0.327 (inactive) | 0.208 (inactive)
CC(C)C(=C=CC[C@H](O)c1ccc(OCCO)cc1)C[C@H](O)c1ccccn1 | -0.0991 (inactive) | 0.909 | -2.06 | -5.38 (inactive) | -0.0725 (inactive) | 0.223 (inactive)
CN1C(=O)C2C=CC(C(O)C#Cc3ccccc3)N(Nc3ccccc3)C2C1=O (centres undefined) | 0.783 (inactive) | 0.794 | -0.351 | -4.25 (inactive) | -0.0435 (inactive) | 0.113 (inactive)
COc1ccc(CCNC(=O)[C@@H]2c3ccccc3C(=O)N(Cc3cc(C(F)(F)F)cc(C(F)(F)F)c3)[C@H]2c2ccc(CO)cc2)cc1 | 0.381 (inactive) | 0.649 | -1.17 | -2.92 (inactive) | -0.198 (inactive) | 0.173 (inactive)
COCCOC(=O)N1C(=O)[C@@]2(c3cc(C#CC4=CCCCC4)ccc31)[C@H](c1ccc(OCCO)cc1)N1[C@H](c3ccccc3)[C@H](c3ccccc3)OC(=O)[C@H]1[C@@H]2C(=O)N1CCN(c2ncccn2)CC1 | 0.975 (inactive) | 0.278 | -2.19 | 2.06 (inactive) | 0.313 (inactive) | 0.448 (inactive)
CO[C@H]1O[C@H](CO)[C@@H](OC(=O)Nc2ccccc2-c2ccccc2)[C@H](OC(=O)Nc2ccc3c(c2)OCO3)[C@H]1OC(=O)Nc1ccc2c(c1)OCO2 | 0.886 (inactive) | 0.892 | -1.6 | -9.89 (active) | -0.356 (inactive) | -0.272 (inactive)

SMILES | composite z-score [1] | composite z-score (XIP peptide (Xip251-270)) | z-score [2] | z-score [3] | z-score [4] | z-score [5]
COCC1=C2[C@@H](CCc3ccccc3)OB(O)C[C@@H]2[C@@H]2C(=O)C=CC(=O)[C@@H]2C1 | 0.796 (inactive) | -0.154 | -1.28 | -6.27 (inactive) | 0.162 (inactive) | 0.398 (inactive)
CCOC(=O)C1=CC[C@@H](c2ccccc2C(F)(F)F)N(S(=O)(=O)c2ccc(C)cc2)[C@H]1c1ccc(C#N)cc1 | 0.205 (inactive) | 0.534 | -2.2 | -0.224 (inactive) | 0.479 (inactive) | -0.581 (inactive)
CC(C)(C)OC(=O)CC[C@]1(C(=O)NCC(O)CO)N=C(c2ccc(OCCCO)cc2)O[C@H]1c1ccccc1 (some centres undefined) | 0.0294 (inactive) | 0.628 | -1.74 | -4.14 (inactive) | -0.703 (inactive) | -0.886 (inactive)
CC(CO)N1C(=O)[C@@H]2[C@H]3C(=O)OCC=C[C@H]3OC23C=CCN(CCN2CCOCC2)C(=O)[C@@H]13 (some centres undefined) | -0.0198 (inactive) | 0.154 | 0.177 | -5.37 (inactive) | -0.259 (inactive) | -0.252 (inactive)
CCOC(=O)C[C@H]1[C@H](OC(=O)c2cc3ccccc3oc2=O)[C@@H](NC(=O)Cc2ccc(OC)cc2)c2cc(OCCCO)ccc2N1C(=O)c1ccc2ccccc2n1 | -0.426 (inactive) | 0.255 | -1.01 | -4.04 (inactive) | 0.134 (inactive) | 0.203 (inactive)
CC(C)[Si](C#C[Si](C(C)C)(C(C)C)C(C)C)(O[C@H](C)c1cn([C@H](CO)Cc2ccccc2)nn1)C(C)C | 0.183 (inactive) | 0.348 | 0.67 | -0.249 (inactive) | -0.258 (inactive) | -0.36 (inactive)
OCC1CC(c2ccccc2)=NO1 (centres undefined) | -0.336 (inactive) | -0.118 | 0.308 | 0.0368 (inactive) | -0.582 (inactive) | -0.0558 (inactive)
CC(C)[Si](C#CCCCC#N)(O[C@H](c1ccccc1)c1cn([C@H](CO)Cc2ccccc2)nn1)C(C)C | 0.0339 (inactive) | 0.283 | 0.0921 | -0.999 (inactive) | -0.43 (inactive) | -1.05 (inactive)
[N-]=[N+]=NCc1ccccc1C[C@@]1(C(=O)N2CCCCC2)N=C(c2ccc(OCCCO)cc2)O[C@@H]1c1ccccc1 | -0.194 (inactive) | 0.434 | -2.38 | -4.86 (inactive) | -0.219 (inactive) | -0.234 (inactive)
CCCCCCc1nc(C2CC2)cc2c1[Si](C(C)C)(C(C)C)O[C@H]2c1ccccc1 | 0.263 (inactive) | 0.421 | -0.358 | -1.54 (inactive) | -0.507 (inactive) | -0.465 (inactive)
O=C1N(Cc2ccccc2)c2ccccc2[C@@H]2OC(c3ccc(OCCCO)cc3)=N[C@]12Cc1ccccc1 | 0.0973 (inactive) | 0.862 | -2.45 | -2.22 (inactive) | -0.389 (inactive) | -0.321 (inactive)
COC(=O)[C@@]1(Cc2ccccc2)[C@H]2c3cc(C(=O)N(C)C)n(Cc4c(CO)[nH]cc(C)c4=O)c3C[C@H]2CN1C(=O)c1ccccc1 | 0.278 (inactive) | 0.3 | -1.16 | -5.3 (inactive) | -0.0454 (inactive) | 0.0707 (inactive)
CCCCCCc1nc(-c2cc(C)c(OC)c(C)c2)c(C)c2c1[Si](C(C)C)(C(C)C)OC2 | -0.31 (inactive) | -0.306 | -2.23 | -0.241 (inactive) | 0.0933 (inactive) | 0.149 (inactive)
CN(C)CCCCNC(=O)[C@@H]1C[C@@H]2C(=O)N[C@@H](Cc3ccccc3)C(=O)N2[C@@H]1c1cccc(OCCO)c1 | 0.096 (inactive) | 0.762 | 0.0546 | -3.94 (inactive) | -1.08 (inactive) | -0.295 (inactive)
O=C(NCCCCCNC(=O)/C(Cc1ccccc1)=N/O)OCc1ccccc1 | -0.333 (inactive) | 0.132 | -1.94 | -4.08 (inactive) | -0.466 (inactive) | 0.238 (inactive)
O=C(NCC(F)(F)F)[C@@H]1c2ccccc2C(=O)N(Cc2ccc(OC(F)(F)F)cc2)[C@H]1c1ccc(CO)cc1 | 0.21 (inactive) | 0.235 | -0.828 | -3.13 (inactive) | -0.263 (inactive) | -0.383 (inactive)
CN(C)C(=O)C1N=C(c2ccc(OCCCO)cc2)N(c2ccccc2)O1 (centres undefined) | 0.94 (inactive) | 0.62 | 0.639 | -1.46 (inactive) | -0.823 (inactive) | -0.846 (inactive)

Reference: PubChem BioAssay
